Source: PubChem BioAssay (Broad Institute)
An excerpt weighted towards active compounds, which were near 3% of everything screened.
MITF TRPM1 HTS: activators of MITF-driven TRPM1 promoter activity in SK-MEL-5 cells; SK-MEL-5 TRPM1-promoter luciferase, 24 h; % of positive control, neutral wells = 0; activation, % at 12.5 µM; hit rate 0.75% among 300,000; AID 588334;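 active = mean activation of at least 80% with every replicate also reaching 80%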;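 note: 0% = neutral control wells and 100% = parthenolide positive control wells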
esBAF inh: SWI/SNF esBAF complex inhibition | mouse ES cells, Bmi1-luciferase knock-in reporter, 24 h; 100% = twice the neutral-well signal | reporter increase, % at 12.5 µM | hit rate 2% among 350,000 | AID 602393; in the data active = activation above about 40%;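 note: 0% = median of the plate's neutral control wells and 100% = double that signal; a rise in the Bmi1 reporter signal indicates esBAF inhibition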
PfHsp90 set2: growth inhibition of yeast expressing Plasmodium Hsp90 | inhibition, % at 9.4 µM | S. cerevisiae expressing PfHsp90, BacTiter-Glo ATP, 48 h; yeast lacking PDR1 and PDR3 efflux regulators | hit rate 0.32% among 310,000;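 active = every replicate shows inhibition above about 80%, whatever the replicate mean, limit read from the data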;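 note: 0% = DMSO neutral controls and 100% = 20 µM radicicol positive controls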
Vif inh: HIV Vif inhibition | hit rate 0.35% among 340,000 | inhibition, % at 7.49 µM | HEK293T cells, Vif self-association by quenched fluorescence, imaging, 24 h; in the data active = inhibition above about 50%, passing the limit was not always enough
Wnt act: activates Wnt/beta-catenin signaling in a reporter cell assay; hit rate 1.2% among 300,000; activator, plate reader; activation, % at 9.35 µM; AID 743398; in the data active = activation above about 30%, passing the limit was not always enough;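 note: 0% = neutral control wells and 100% = positive control wells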
N-glyco inh: N-linked glycosylation inhibition; D54 ERlucT glycosylation luciferase reporter, 24 h; percent of 100 nM tunicamycin response; reporter increase, % at 12.5 µM; hit rate 0.23% among 360,000;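 active = mean luciferase reporter signal, scaled so untreated is 0 and the glycosylation-blocking control 100, at or above a set limit in every replicate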;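 note: luciferase carries N-glycosylation sites so blocking glycosylation raises the light; 0% = median of neutral control wells and 100% = median of 100 nM tunicamycin wells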
* marks the source's active call; other numbers are inactive results.

Results for COc1ccc(OCc2cc(C(=O)NC(C)c3cnn(C)c3)no2)c(Cl)c1 (stereo not given) ?
MITF TRPM1 HTS: 81.4*; esBAF inh: 53.9*; PfHsp90 set2: 14.6; Vif inh: 9.1; Wnt act: 24.9; N-glyco inh: 0.4

Results for O=C(O)c1cccc2c1-c1ccccc1/C2=N\Nc1ccccc1 ?
MITF TRPM1 HTS: 62.0; esBAF inh: 62.9*; PfHsp90 set2: 8.2; Vif inh: 9.1; Wnt act: 25.4; N-glyco inh: 4.5

Results for COc1cc(Cl)c(C)cc1NC(=O)COc1ccc(C)nc1[N+](=O)[O-] ?
MITF TRPM1 HTS: 99.2*; esBAF inh: 80.7*; PfHsp90 set2: 12.9; Vif inh: 3.1; Wnt act: 18.1; N-glyco inh: -0.4

What do the screens show for `COc1ccc(CN(C(=O)Cn2nnc(-c3ccc(C)o3)n2)C(C(=O)NCC2CCCO2)c2ccco2)cc1` (stereo not given)?
MITF TRPM1 HTS: -19.8; PfHsp90 set2: 3.5; Vif inh: 71.1*; Wnt act: -3.8; N-glyco inh: 0.2

How did CCC(=O)c1ccc(O)cc1 do in these assays?
MITF TRPM1 HTS: 0.5; esBAF inh: -2.8; PfHsp90 set2: 11.7; Vif inh: 38.1; Wnt act: 1.8; N-glyco inh: 1.4

What do the screens show for `O=C(NNS(=O)(=O)c1ccccc1)C1CCN(S(=O)(=O)c2ccc(Cl)cc2)CC1`?
esBAF inh: 6.6; Vif inh: -3.6; Wnt act: -7.8; N-glyco inh: -1.8

How did CCNC(=O)c1c(O)c2ccccc2[nH]c1=O do in these assays?
MITF TRPM1 HTS: 28.7; esBAF inh: 8.1; PfHsp90 set2: 26.4; Vif inh: -5.1; Wnt act: -10.4; N-glyco inh: 4.2

What do the screens show for `CC(C)(C)OC(=O)C[C@@H]1C/C=C\C[C@@H](CC(=O)N[C@H](CO)Cc2ccccc2)C(=O)N2CCC[C@@H]2COC1=O`?
MITF TRPM1 HTS: 0.8; esBAF inh: 1.8; PfHsp90 set2: 6.4; Vif inh: -13.4; Wnt act: 55.6*; N-glyco inh: 2.1

How did CC(=O)Nc1cccc(NC(=O)Nc2ccc(F)cc2F)c1 do in these assays?
MITF TRPM1 HTS: -7.4; PfHsp90 set2: 0.9; Vif inh: -1.2; Wnt act: -4.2; N-glyco inh: 1.3

How did CCOC(=O)c1nc(Nc2ccccc2)c2ccccc2n1 do in these assays?
MITF TRPM1 HTS: 5.3; esBAF inh: -6.4; PfHsp90 set2: 10.8; N-glyco inh: 2.8

What do the screens show for `CC(=O)O[C@H]1CC(=O)OC(C)(C)C2CC(=O)[C@]3(C)C(CC[C@@](C)([C@@H](O[C@@H]4O[C@H](CO)[C@@H](O)[C@H](O)[C@H]4O)c4ccoc4)[C@@]34O[C@@H]4C(=O)O)[C@]21C` (stereo not given in full)?
MITF TRPM1 HTS: -6.4; esBAF inh: 0.0; PfHsp90 set2: -38.8; Vif inh: -0.7; Wnt act: -1.4; N-glyco inh: -1.2

Results for C/C(=N\Nc1ccc([N+](=O)[O-])cc1)c1cccc(N)c1 ?
MITF TRPM1 HTS: 107.6*; esBAF inh: 84.9*; PfHsp90 set2: 5.3; Vif inh: 9.9; Wnt act: 26.0; N-glyco inh: 3.1

How did COc1ccc2nc(-c3ccccc3)[nH]c2c1 do in these assays?
esBAF inh: 4.2; Vif inh: 8.8; Wnt act: 75.2*; N-glyco inh: -7.0

How did Cc1cccc(C(=O)OCC(=O)c2ccc3c(c2)OCO3)c1O do in these assays?
MITF TRPM1 HTS: 118.9*; esBAF inh: 5.6; PfHsp90 set2: 10.7; Wnt act: 57.3*; N-glyco inh: -6.6

What do the screens show for `O=C1c2ccccc2NC(c2ccccc2O)N1c1ccc(F)cc1` (stereo not given)?
MITF TRPM1 HTS: 77.1; esBAF inh: 33.6; PfHsp90 set2: -27.8; Vif inh: 4.9; Wnt act: 19.2; N-glyco inh: -1.6

How did C[C@H]1CN([C@@H](C)CO)C(=O)Cc2cc(NC(=O)C3CCCCC3)ccc2O[C@H]1CN(C)C(=O)Nc1ccc2c(c1)OCO2 do in these assays?
esBAF inh: 25.7

Results for CC(/C=C/c1ccccc1)=N\Nc1nc(-c2ccccc2)cs1 ?
MITF TRPM1 HTS: -2.9; esBAF inh: -4.1; PfHsp90 set2: 20.5; Vif inh: 5.5; Wnt act: -5.7; N-glyco inh: -1.1

What do the screens show for `O=C1CCN(Cc2ccc(O)cc2)CCN1[C@H](CO)Cc1ccccc1`?
MITF TRPM1 HTS: 6.2; esBAF inh: 2.4; PfHsp90 set2: 21.2; Vif inh: 54.1*; Wnt act: -1.0; N-glyco inh: -0.2
